Test results from ChEMBL document CHEMBL1157539, “Thousands of chemical starting points for antimalarial lead identification” (Nature, 2010).

Each compound was assayed on Plasmodium falciparum (assay: GSK_TCMDC: Inhibition of Plasmodium falciparum Dd2 in whole red blood cells, using parasite LDH activity as an index of growth. Test compounds present at 2uM).
Type: functional
Work on `O=C(/C=C/c1ccc(Cl)c(Cl)c1)NCCCCCN1CCC(NC(=O)c2ccc(F)cc2F)CC1` yielded an Inhibition of 11%.
Work on `COc1cccc(CC(=O)N2CCC(n3c(C)nc4ccc(F)cc43)CC2)c1` yielded an Inhibition of 99%.
`O=C(/C=C/c1ccc(Cl)c(Cl)c1)N1CCC(CCN2CCc3[nH]c4ccccc4c3C2)CC1.O=C(O)C(F)(F)F` showed an Inhibition of 0%.
`COc1ccccc1CCC(C)(C)NC(=O)CC(CCc1ccccc1)Nc1ccc(C#N)c2ccccc12` (stereo not drawn) gave an Inhibition of 65%.
With `COc1c(CCNCCCCNCCc2cc(Cl)c3ccccc3c2OC)cc(Cl)c2ccccc12.CS(=O)(=O)O` the Inhibition was 100%.
`Cc1cc(N[C@@H](CC(C)C)C(=O)NCc2cccc(F)c2)nc(Nc2ccccc2)n1.O=C(O)C(F)(F)F` showed an Inhibition of 76%.
In the case of `CCC(Cc1ccccc1)c1cc(O)c(Cc2ccc(-c3ccccc3)cc2)c(=O)o1` (stereo not drawn), the Inhibition was 0%.
`CC(C)Nc1ccc(Nc2ccnc3cc4ccccc4cc23)cc1` was tested, and the Inhibition was 81%.
For `COc1ccc(Nc2nc(NC3CCN(Cc4ccccc4)CC3)cc(-c3ccncc3)n2)cc1`, the Inhibition was 40%.
Compound `Cc1cccc2nc(-c3ccc(-c4cccc(NC(=O)C(=O)c5cccn5C)c4)cc3)[nH]c12` has an Inhibition of 17%.
For `O=C(/C=C/c1ccc(Cl)c(Cl)c1)NCCCCCN1CCC(NC(=O)Nc2ccc(Cl)c(C(F)(F)F)c2)CC1`, the Inhibition was 19%.
For `Br.CCCc1cccc(C)c1OCCCON1C(=N)N=C(N)NC1(C)C`, the Inhibition was 96%.
`CC(C)N1CCC(Oc2ccc(CN3CCN(C(c4ccccc4)c4ccc(Cl)cc4)CC3)cc2)CC1.Cl` (stereo not drawn) gave an Inhibition of 46%.
In the case of `CC(C)(C)OC(=O)NCc1ccc(Nc2nnc(-c3ccc(OCC(=O)NCc4cc(C(F)(F)F)cc(C(F)(F)F)c4)c([N+](=O)[O-])c3)o2)cc1`, the Inhibition was 92%.
`COc1ccc2nccc([C@@H](O)CN3CCC(NC(=O)c4cc5c(F)cc(F)cc5[nH]4)CC3)c2c1.CS(=O)(=O)O` gave an Inhibition of 98%.
`COc1cc2nc(N3CCC(CNC(=O)c4ccc(-c5ccc(-c6noc(C)n6)cc5C)cc4)CC3)nc(N)c2cc1OC` was tested, and the Inhibition was 99%.
`O=C(Nc1cccc(-c2ccc(-c3nc4ccccc4[nH]3)cc2)c1)c1ccncc1` gave an Inhibition of 58%.
Work on `CN1CC[C@@H](Oc2cc(CNC(=O)c3ccc(-c4ccc(Cl)cc4)s3)ccc2C(F)(F)F)C1.Cl` yielded an Inhibition of 64%.
In the case of `c1ccc(CNc2nc(NCCc3c[nH]cn3)nc(N3CCCC4CCCCC43)n2)cc1` (stereo not drawn), the Inhibition was 100%.
Compound `O=C(NCC1CCN(Cc2cccc(C(F)(F)F)c2)C1)c1cc(-c2cccc(F)c2)cs1.O=C(O)C(F)(F)F` (stereo not drawn) has an Inhibition of 5%.
Work on `CCCCOc1ccc(-n2c(Nc3ccccc3)nc3cc(S(N)(=O)=O)ccc32)cc1` yielded an Inhibition of 72%.
Compound `N#Cc1ccc(N/C(=N\c2ccc(-c3ccccc3)cc2)NCCc2c[nH]c3ccccc23)c(O)c1` has an Inhibition of 75%.
`c1ccc(Oc2ccc(Nc3ccnc4cc(-c5csc(CNCCN6CCOCC6)n5)ccc34)cc2)cc1` gave an Inhibition of 99%.
With `CC[C@H](NC(=O)c1c(CCCN2CCN(c3ccccc3)CC2)c(-c2ccccc2)nc2cc(O)ccc12)c1ccccc1` the Inhibition was 97%.
`CCN(CC)CCN(Cc1ccc(-c2ccc(C(F)(F)F)cc2)nc1)C(=O)Cn1c(SCc2ccc(F)cc2)nc(=O)c2sccc21.O=C(O)C(O)C(O)C(=O)O` was tested, and the Inhibition was 66%.
For `CCNc1cc(C)nc(Nc2ccc(NC(=O)c3c(F)cccc3Cl)cc2)n1`, the Inhibition was 89%.
In the case of `COc1ccc(-c2nccc(NC(=N)NCc3ccccc3)n2)cc1`, the Inhibition was 21%.
For `CN(CCC(CCN1CCC(c2c[nH]c3ccccc23)CC1)c1ccccc1)C(=O)Nc1ccc(Cl)c(Cl)c1` (stereo not drawn), the Inhibition was 21%.
`COc1nc2c(N3CCN(CCNCc4ccc5c(n4)NC(=O)CO5)CC3)ccnc2cc1F.Cl` was tested, and the Inhibition was 9%.
`Cl.c1ccc2c(Nc3ccc(Oc4ccc(Nc5c6ccccc6nc6ccccc56)cc4)cc3)c3ccccc3nc2c1` was tested, and the Inhibition was 99%.
`CCN(CC)CCNc1ccnc2[nH]c3ccc(I)cc3c12` was tested, and the Inhibition was 95%.
For `Cc1cccc(-c2nn(-c3ccccc3)c3[nH]c(=O)c(CN4CCSCC4)cc23)c1`, the Inhibition was 98%.
`COc1ccc(C(=O)NCc2ccccc2-c2ccc(C(C)(C)C)cc2)cc1O` showed an Inhibition of 97%.
